Screening data: PubChem, several laboratories
Vc quorum ag = inducers of Vibrio cholerae quorum light production without autoinducers | V. cholerae BH1578 lux reporter, luminescence, 6 h | activation, % at 18.7 µM | 350,000 tested, 0.16% active | AID 588436; in the data active means activation mostly above about 9.7%, no sharp cut-off
GDH-TPI inh = GDH-TPI coupled enzyme inhibition counter-screen; 360,000 tested, 1.2% active; inhibition, % at 4.8 µM; AID 588335; GDH-TPI coupled enzyme counterscreen, NADH absorbance; in the data active means inhibition above about 30%
Mtb BioA inh = inhibitors of Mycobacterium tuberculosis BioA enzyme; purified M. tuberculosis BioA enzyme, plate reader; inhibition, % at 9.99 µM; 360,000 tested, 0.096% active; AID 602481; in the data active means inhibition above about 40%
Mtb FBA inh = inhibits M. tuberculosis FBA enzyme. purified M. tuberculosis FBA, fluorescence read-out. inhibition, % at 1 µM. 360,000 tested, 2.3% active. AID 588726; in the data active means inhibition above about 27%
Target sequence (P9WQA3 whole entry, looked up): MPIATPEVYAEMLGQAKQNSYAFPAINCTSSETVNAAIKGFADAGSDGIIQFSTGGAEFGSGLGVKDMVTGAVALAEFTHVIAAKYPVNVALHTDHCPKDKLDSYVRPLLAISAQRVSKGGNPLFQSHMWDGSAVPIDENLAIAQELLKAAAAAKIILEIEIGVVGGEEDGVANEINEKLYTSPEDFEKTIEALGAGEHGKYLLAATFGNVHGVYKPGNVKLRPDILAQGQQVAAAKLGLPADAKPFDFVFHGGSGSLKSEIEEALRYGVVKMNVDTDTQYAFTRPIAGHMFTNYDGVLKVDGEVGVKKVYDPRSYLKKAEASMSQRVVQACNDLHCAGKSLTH
Hits are given with their value; - = inactive; . = not tested or not shown; + = active, no number. The list is not random: actives were taken first. Their share in the collection is about 3%.

SMILES	Vc quorum ag	GDH-TPI inh	Mtb BioA inh	Mtb FBA inh
CCN(/C=N/c1sc2c(c1C#N)CC(C)(C)NC2(C)C)CC	-	-	-	-
COc1ccc(-c2cc3nc(CCl)[nH]c(=O)c3s2)cc1	-	-	-	160.4
COc1cc(/C=C/C(=O)NC(=O)c2ccccc2O)ccc1O	-	40	-	-
Cc1cc(=O)oc2c(C)c(OC(C)C(=O)NCCCn3ccnc3)ccc12 (configuration not stated)	-	-	-	-
COC1=C/C(=C/c2c(N)n3nc(CC(=O)N4CCCCC4)sc3nc2=O)C=CC1=O	-	33.9	-	-
Cn1c(O)c(/C=N/N2CCOCC2)c(=O)n(-c2ccccc2)c1=S	-	35.2	-	-
Cc1cc(C)[n+](-c2ccc(F)cc2)c2[nH]c(=O)[nH]c(=O)c12	-	-	-	+
COc1ccc(C(=O)NCc2cccc(Cl)c2)cc1S(=O)(=O)N1CCOCC1	-	-	-	-
CC(C)(C)OC(=O)N(CCc1ccccc1)Cc1ccc(OCc2cccc(NC(=O)/C=C/c3ccccc3)c2)cc1	-	36	-	-
CC(=C\C(=O)O)/C(=C\c1cccc2ccccc12)C(=O)O	-	31	-	-
C[C@@H]1CN([C@@H](C)CO)C(=O)c2cc(-c3ccccc3)cnc2O[C@H]1CN(C)C(=O)NC1CCCC1	.	.	-	.
COCCCNC(=O)c1c(N)n(-c2ccc3c(c2)OCO3)c2nc3ccccc3nc12	-	-	-	-
CC(C)c1ccc(/C=C2\SC(=O)N(CC(=O)NCCCn3ccnc3)C2=O)cc1	-	47	-	-
CCCC(=O)Nc1ccc2c(c1)C(=O)N(C)[C@H]1CC[C@@H](CC(=O)NC3CCCC3)O[C@@H]1CO2	.	.	-	.
Cc1cc(/C=N\NC(=O)c2cccs2)c(C)n1-c1ccc2ncccc2c1	-	37.3	-	-
Cc1cc(/C=C(\C#N)C(N)=O)c(C)n1-c1ccc(N2CCOCC2)c([N+](=O)[O-])c1	-	38	-	-
C[C@@H]1CN([C@H](C)CO)C(=O)CCCn2cc(nn2)CO[C@H]1CN(C)Cc1cccc(C(F)(F)F)c1	.	.	-	.
O=C(N/N=C/C(Cl)=C/c1ccccc1)c1ccccn1	-	-	.	-
CCC(=O)N(C)CCc1cc2c(c(OC)c1/C=N/Nc1ccc(C(=O)O)cc1)OCO2	-	51	.	-
C=CCC[C@@H](Cc1ccc(F)cc1)C(=O)OC[C@H](C)NC(=O)[C@H](CC=C)CC(=O)N(CCO)Cc1ccccc1	-	-	-	133.5
COc1ccc2cc(C(=O)C3CCCN(C(=O)CSc4nnc(C)o4)C3)ccc2c1 (configuration not stated)	-	-	.	126.1
C[C@H](CO)N1C[C@H](C)[C@@H](CN(C)C(=O)Nc2ccccc2)Oc2ncc(-c3cccnc3)cc2C1=O	.	.	-	.
CCc1ccc(/C=C2\Oc3c(ccc(O)c3CN3CCN(CCO)CC3)C2=O)cc1	-	35.4	-	-
O=C(O)c1ccc(N2N=C(c3ccccc3)CC2c2ccccc2)cc1 (configuration not stated)	-	32.2	-	+
COC(=O)C1=CN(c2ccc(F)cc2)C=C(C(=O)OC)C1c1cccc(Br)c1	-	-	-	-
SMILES	Vc quorum ag	GDH-TPI inh	Mtb BioA inh	Mtb FBA inh
C[C@H](CO)N1C[C@H](C)[C@H](CN(C)C(=O)Cc2ccccn2)Oc2ncc(C#CC3CC3)cc2C1=O	.	.	-	.
CCc1ccc[n+](-c2[nH]c(=O)sc2/C=N/N=C(\[O-])c2cccnc2)c1	-	39	-	-
O=C1NC(=O)C(=Cc2ccco2)S1	-	38	-	-
CSc1ccc(C2NN=C(c3ccccc3)S2)cc1 (configuration not stated)	-	-	-	46.1
Cc1cc(=O)oc2cc(OC(=O)CCCCCN3C(=O)c4ccccc4C3=O)ccc12	-	-	.	152.9
COC(=O)c1cccc2c1NC(=O)C2=O	-	-	-	-
Cc1c(CC(=O)N2CCN(C(=O)C3COc4ccccc4O3)CC2)c(=O)oc2c(C)c(O)ccc12 (configuration not stated)	-	-	-	+
CCOC(=O)COc1ccc2cc(C(=O)OCC)c(=O)oc2c1	-	38.2	-	183.8
O=C(Nc1ccccc1)N1CCN(c2ccccc2)CC1	-	-	-	-
COc1ccccc1NC(=O)c1oc2ccccc2c1C	-	-	-	-
CSc1ccccc1N=CC1=C(O)CC(C)(C)CC1=O	18	-	-	-
O=C([C@@H]1[C@@H](CO)[C@@H]2Cn3c(cccc3=O)[C@H]1N2Cc1cocn1)N1CCCCC1	.	.	-	.
COc1ccc(S(=O)(=O)Nc2cccc3c2O[C@@H](CN(C)Cc2ccc(Cl)c(Cl)c2)[C@@H](C)CN([C@@H](C)CO)C3=O)cc1	.	.	-	.
Cc1noc(C)c1S(=O)(=O)Nc1ccc2c(c1)C(=O)N([C@@H](C)CO)C[C@@H](C)[C@@H](CN(C)C(=O)Nc1ccc3c(c1)OCO3)OCCCC[C@H](C)O2	.	.	-	.
CCCCCn1c(=NC(C)=O)c(C#N)cc2c(=O)n3ccccc3nc21	-	-	.	133
CCC/C(=N\NC(=O)CNC(=O)/C=C/c1ccco1)c1ccccc1	-	-	-	-
O=C(Nc1ccc(F)cc1)C(c1ccccc1)N1CCN(S(=O)(=O)c2ccc3ccccc3c2)CC1 (configuration not stated)	-	-	-	30
Cc1cc(C)cc(Cn2c3ccc(NC(=O)NCc4ccccc4)cc3c(=O)n2C)c1	-	-	-	172
COc1cc(C(=O)N/N=C/c2cc([N+](=O)[O-])cs2)cc(OC)c1OC	-	36.1	.	-
COc1cc(C(=O)C(=O)c2ccc(O)c(OC)c2)ccc1O	-	35.3	-	-
O=C(/C=C/c1ccccc1)NC(=O)c1ccccc1O	-	-	-	-
CN(C)C(=O)C[C@H]1C[C@@H]2c3cc(NC(=O)C4CCC4)ccc3O[C@@H]2[C@@H](CO)O1	.	.	-	.
Cc1ccsc1/C=N/NC(=O)c1nnn(-c2nonc2N)c1C	-	31.3	-	-
CN(C)C(=O)C[C@@H]1CC[C@@H]2[C@H](COC[C@H](O)CN2C(=O)c2ccncc2)O1	.	.	-	.
O=C1NC(=O)/C(=C/c2ccco2)N1	-	40	-	-
SMILES	Vc quorum ag	GDH-TPI inh	Mtb BioA inh	Mtb FBA inh
Nc1nonc1-n1nnc(C(=O)N/N=C/c2ccco2)c1-c1ccccc1	-	-	-	-
CCN1CCCC1CNC(=O)c1cc2c(-c3ccc(Cl)cc3)nn(C)c2s1 (configuration not stated)	-	-	-	-
COc1cc(C=O)ccc1OC(=O)Nc1ccccc1	-	52	-	-
O=C1OCCN1C(=O)[C@H]1[C@H](c2ccc(Cl)cc2)C(c2cccc(Cl)c2)=NN1c1ccccc1	-	-	-	48
CNC(=O)C[C@@H]1CC[C@H]2[C@H](COc3ccc(NC(=O)Nc4ccc(C)cc4)cc3C(=O)N2C)O1	.	.	-	.
O=C(C[C@H]1C[C@H]2c3cc(NC(=O)Nc4ccccc4F)ccc3O[C@H]2[C@@H](CO)O1)NCc1cc(F)ccc1F	.	.	-	.
C[C@H]1CN([C@@H](C)CO)C(=O)c2cc(NC(=O)Nc3ccccc3)ccc2O[C@@H]1CN(C)Cc1ccc(C(=O)O)cc1	.	.	-	.
COC(=O)Cc1cc(=O)oc2cc(O)ccc12	-	-	-	+
COCC(=O)Nc1ccc2c(c1)C(=O)N(C)C[C@H](OC)[C@H](C)CN(Cc1cccc(F)c1)[C@H](C)CO2	.	.	-	.
COC(=O)c1ccc(Nc2cc(C)nc3ccccc23)cc1	-	42	-	-
CCOc1ccc(C(=O)N/N=C(\c2ccccc2)c2ccccn2)cc1	-	32	-	-
C=CCn1cc(C(=O)c2cc(Br)ccc2O)cc(C#N)c1=O	-	31	-	-
